# From PubChem BioAssay (NCATS)
# Calls of active or inactive are those of the source. The call rests on the fitted dose curve; in most records, active means well fitted curve in the direction sought with a large enough effect; inconclusive means small, poorly fitted or top-dose-only effect, or another doubt; inactive means no such curve, though single readings can be large or run the other way.
# Target: Alpha-galactosidase (Coffea arabica) (UniProt Q42656)
# Assay: Counterscreen for Glucocerebrosidase Inhibitors: qHTS Assay for Coffee Bean alpha-Galactosidase at pH 4.5 (AID 957)
# Conditions: purified coffee bean alpha-galactosidase, fluorogenic substrate; series mostly up to 76.9 µM
# Source text: NIH Chemical Genomics Center [NCGC]
# NIH Molecular Libraries Screening Centers Network [MLSCN]
# PI Name: Zheng, Wei [NIH]
# Alpha-galactosidase is a homodimeric glycoprotein that hydrolyzes the terminal alpha-galactosyl moieties from glycolipids and glycoproteins. Deficiency of this enzyme results in Fabry Disease with progressive accumulation of globotriaosylceramide and other glycosphingolipids in vascular endothelial cells that causes renal failure, myocardial infarction and stroke, and premature death in patients. It has reported that the improper folding and trafficking of alpha-galactosidase resulted from the genetic mutations may account for a significant numbers of Fabry patients. […] We optimized this coffee bean alpha-galactosidase assay in 1536-well plate format as a counter-screen assay for identifying the selective small molecule inhibitors of other lysosomal enzymes.
# NCGC Assay Protocol Summary:
# This is a fluorogenic enzyme assay with 4-Methylumbelliferyl alpha-D-galactopyranoside as the substrate and green coffee bean […] (from Sigma-Aldrich) as the enzyme preparation. Upon the hydrolysis of this fluorogenic substrate, the resulting product, […]. 4-Methyllumbelliferone, can be excited at 365 nm and emits at 440 nm which can be detected by a standard fluorescence plate reader. Data were normalized to the controls for basal activity (without enzyme) and 100% activity (with enzyme). In the AC50 values were determined from concentration-response data modeled with the standard Hill equation.
# Assay buffer: 50 mM citric acid, 0.005% Tween-20, pH 4.5. (pH 5.9 is an optimal condition for this enzyme assay. This assay in pH 4.5 is used for comparison the inhibitor activities with the human alpha-galactosidase assay)
# 1536-well assay protocol for the coffee bean alpha-galactosidase:
# (1) Add 2 ul/well of enzyme (2 nM final)
# (2) Add 23 nL compounds in DMSO solution. The final titration was 0.7 nM to 77 uM.
# (3) Add 1 ul of substrate (80 uM final)
# (4) Incubate at room temperature for 20 min.
# (5) Add 2 ul stop solution (1M NaOH and 1M Glycine mixture, pH 10)
# (6) Detect the assay plate in a ViewLux plate reader (PerkinElmer) with Ex=365 nm and Em=440nm.
# Keywords: Alpha-galactosidase, Fabry Disease, pharmacological chaperone, chaperone therapy, high throughput screening, alpha-galactosidase inhibitor, MLSMR, MLSCN, NIH Roadmap, qHTS and NCGC
# Alpha-galactosidase (Coffea arabica), sequence (Q42656 whole entry, looked up): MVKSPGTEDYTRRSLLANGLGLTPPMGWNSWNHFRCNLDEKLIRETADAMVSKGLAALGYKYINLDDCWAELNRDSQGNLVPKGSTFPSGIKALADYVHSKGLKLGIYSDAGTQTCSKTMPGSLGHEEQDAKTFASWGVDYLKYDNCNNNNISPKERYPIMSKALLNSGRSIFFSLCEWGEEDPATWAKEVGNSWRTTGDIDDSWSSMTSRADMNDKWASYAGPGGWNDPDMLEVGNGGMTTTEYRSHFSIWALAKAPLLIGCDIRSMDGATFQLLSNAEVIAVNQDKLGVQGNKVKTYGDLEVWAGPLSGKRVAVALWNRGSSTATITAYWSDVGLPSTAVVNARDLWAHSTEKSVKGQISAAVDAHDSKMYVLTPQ
row,Structure (SMILES),outcome
1,N#CC(C#N)=Cc1ccc(O)c(O)c1,inactive
2,CC(C)(C)NC(=O)[C@H]1CC[C@H]2[C@@H]3CC[C@H]4NC(=O)C=C[C@]4(C)[C@H]3CC[C@]12C,inactive
3,NC(=O)NO,inactive
4,COC(=O)[C@H]1[C@H]2C[C@@H]3c4[nH]c5cc(OC)ccc5c4CCN3C[C@H]2C[C@@H](OC(=O)c2cc(OC)c(OC)c(OC)c2)[C@@H]1OC,inactive
5,CN1CCC(=C2c3ccccc3C=Cc3ccccc32)CC1,inactive
6,CN1CCN(C2=Nc3ccccc3Oc3ccc(Cl)cc32)CC1,inactive
7,CCC1(c2ccccc2)C(=O)NCNC1=O,inactive
8,O=C1c2c(O)ccc(O)c2C(=O)c2c(NCCNCCO)ccc(NCCNCCO)c21,inactive
9,NCC(CC(=O)O)c1ccc(Cl)cc1 (stereo not given),inactive
10,COc1cc2c(c(OC)c1OC)-c1ccc(OC)c(=O)cc1[C@@H](NC(C)=O)CC2,inactive
11,O=C1NC(=O)C(c2ccccc2)(c2ccccc2)N1,inactive
12,OCCN1CCN(CCCN2c3ccccc3Sc3ccc(Cl)cc32)CC1,inactive
13,Cc1ccc(S(=O)(=O)NC(=O)NN2CCCCCC2)cc1,inactive
14,NCC1(CC(=O)O)CCCCC1,inactive
15,O=c1[nH]c2ccccc2n1CCCN1CCC(n2c(=O)[nH]c3cc(Cl)ccc32)CC1,inactive
16,CCOC(=O)c1ncn2c1CN(C)C(=O)c1cc(F)ccc1-2,inactive
17,O=C(c1ccc(OCCN2CCCCC2)cc1)c1c(-c2ccc(O)cc2)sc2cc(O)ccc12,inactive
18,Nc1nnc(-c2cccc(Cl)c2Cl)c(N)n1,inactive
19,CN[C@H]1CC[C@@H](c2ccc(Cl)c(Cl)c2)c2ccccc21,inactive
20,CC1=C(/C=C/C(C)=C/C=C/C(C)=C/C(=O)Nc2ccc(O)cc2)C(C)(C)CCC1,inactive

row,Structure (SMILES),outcome
1,CCCN(CCC)CCc1cccc2c1CC(=O)N2,inactive
2,Clc1ccc2c(c1)C(N1CCNCC1)=Nc1ccccc1O2,inactive
3,CCn1cc(C(=O)O)c(=O)c2ccc(C)nc21,inactive
4,Nc1nc2c(ncn2COC(CO)CO)c(=O)[nH]1,inactive
5,NS(=O)(=O)c1cc2c(cc1Cl)NC=NS2(=O)=O,inactive
6,CC[N+](C)(C)c1cccc(O)c1,inactive
7,CN/C(=C\[N+](=O)[O-])NCCSCc1ccc(CN(C)C)o1,inactive
8,NS(=O)(=O)Cc1noc2ccccc12,inactive
9,CN1CCC[C@@H]1CCO[C@](C)(c1ccccc1)c1ccc(Cl)cc1,inactive
10,NNCCc1ccccc1,inactive
11,CN1CCN(C2=Nc3cc(Cl)ccc3Nc3ccccc32)CC1,inactive
12,Cc1cccc(C)c1NC1=NCCCS1,inactive
13,CCCC(CCC)C(=O)O,inactive
14,O=NN(CCCl)C(=O)NCCCl,inactive
15,CCCNC(=O)NS(=O)(=O)c1ccc(Cl)cc1,inactive
16,CC(C)NCC(O)COc1cccc2[nH]ccc12 (stereo not given),inactive
17,CCN(CC)CCNC(=O)c1cc(Cl)c(N)cc1OC,inactive
18,Nc1ncn([C@@H]2O[C@H](CO)[C@@H](O)[C@H]2O)c(=O)n1,inactive
19,OCCN1CCN(CCCN2c3ccccc3Sc3ccc(C(F)(F)F)cc32)CC1,inactive
20,CC(C)C(=O)Nc1ccc([N+](=O)[O-])c(C(F)(F)F)c1,inactive
